In the library only some 9.9% were active in any assay of this set; here they are far more common.
IL-1B inflam inh: blocks inflammasome-driven IL-1 beta release | 4.7% of 360,000 active | AID 743279 | activity change, % at 57.5 µM | THP-1 LPS/ATP IL-1B secretion, AlphaLISA, 16 h; stronger effect = lower value; in the data active = activity change below about -50%; inconclusive = mostly about -30% to -49%; also: % is scaled to controls: 0 for no effect and ±100 for the full control effect
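Secreted IL-1B measured by AlphaLISA bead assay after 16 h compound exposure of THP-1 cells; compounds (final up to 57.5 uM) added 1 h before LPS (250 ng/mL) and ATP (1.25 mM) stimulation; lower signal means less secretion.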
SW480 rereplic: induces DNA re-replication in SW480 colon adenocarcinoma cells. SW480 DNA re-replication, Hoechst DNA content imaging, 48 h. AID 624297. 1.8% of 340,000 active. Potency, µM (titrated, usually from 46.1 µM), without a hit: at the top dose re-replication activation, hits mostly activators; also: potency is read from the fitted curve at half-maximal effect; % of control where 0% means no effect; nearly all actives have a fitted effect of over 55% in size
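Per well, 250 cells were exposed to pinned compound for 48 hr. Nuclear DNA was visualised with Hoechst (40 min, 37 C) and total object intensity recorded by fluorescence scanning.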
KB-V1 MDR tox: KB-V1 MDR subline cytotoxicity | KB-V1 MDR cells viability, CellTiter-Glo, 72 h | 3.4% of 400,000 active | Potency, µM (doses to about 46.1 µM), actives largely listed as cytotoxic; also: potency is read from the fitted curve at half-maximal effect; % is scaled to controls: 0 for no effect and ±100 for the full control effect; nearly all actives have a fitted effect of over 60% in size
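Cells of the MDR subline KB-V1 are plated, dosed with compound at multiple concentrations, and incubated 72 h at 37 degrees C; CellTiter-Glo is then added and luminescence read after 10 min.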
KB-3-1 tox: KB-3-1 parental cell cytotoxicity; KB-3-1 viability, CellTiter-Glo ATP luminescence, 72 h; Potency, µM (highest dose often 46.1 µM), actives largely listed as cytotoxic; 1.4% of 400,000 active; AID 1347075; also: potency is read from the fitted curve at half-maximal effect; % is scaled to controls: 0 for no effect and ±100 for the full control effect; nearly all actives have a fitted effect of over 60% in size
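KB-3-1 cells, DMEM (no phenol red) + 10% FBS; compound by pin transfer, 72 h, 37 °C. Readout: CellTiter-Glo luminescence after 10 min. Data normalized, curve-fitted.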
MCF10A rereplic: inducers of DNA re-replication in MCF 10A breast cells; MCF 10A DNA re-replication, Hoechst nuclear intensity, 48 h; Potency, µM (titrated, usually from 46.1 µM), inactives show at the top dose activity, positive = re-replication, hits mostly activators; 2.9% of 350,000 active; AID 624296; also: potency is read from the fitted curve at half-maximal effect; % of control where 0% means no effect; nearly all actives have a fitted effect of over 50% in size
An asterisk follows results filed as active; i = inactive; ? = inconclusive; . = not tested or not shown; [ ] = remark or other dose. Unless noted, calls follow the shape of the dose curve; as a rule, active = well fitted curve in the direction sought with a large enough effect; inconclusive = small, poorly fitted or top-dose-only effect, or another doubt; inactive = no such curve, though single readings can be large; an effect the other way counts as inactive or inconclusive.

SMILES	IL-1B inflam inh	SW480 rereplic	KB-V1 MDR tox	KB-3-1 tox	MCF10A rereplic
COc1cc(/C=C/c2ccc3cccc(OC)c3n2)c(O)c([N+](=O)[O-])c1	?	-1.0%	i	?	3.6%
CN1c2ccccc2Oc2nnc(N3CCN(Cc4ccccc4)CC3)cc21	-96.1*	9.5%	i	i	?
COC(=O)[C@]1(Cc2ccccc2)N[C@H](CN(C)C(=O)Nc2ccc(Cl)cc2)[C@@H]2C(=O)N(Cc3ccccc3)C(=O)[C@@H]21	-64.5*	-14.2%	i	i	?
Cc1oc(-c2ccc(C(=O)N(C)Cc3ccccc3)cc2)nc1CN1CCc2ccccc21	.	.	13µM*	14.6µM*	.
Cc1ccccc1C(=O)Nc1ccccc1N1CCN(C(=O)c2ccccc2)CC1	-2.3	4.5%	i	i	4.8%
c1ccc2oc(-c3[nH]ncc3CN3CCSCC3)cc2c1	-23.6	-7.2%	i	i	10.7%
COc1ccc(CCN(C)CC(O)COC(c2ccc(F)cc2)c2ccc(F)cc2)cc1OC (stereo not given)	-92.3*	?	?	?	?
O=c1c(Cl)c(NCCO)cnn1-c1cccc(Cl)c1	-15.0	?	?	i	-14.5%
O=[N+]([O-])c1ccc(N2CCN(c3cccc(Cl)c3)CC2)cn1	-2.9	6.6%	i	i	-4.2%
COc1cc(CNC(C)(C)CO)cc(Br)c1OCc1ccccc1	?	13.3%	i	i	17.4%
Oc1ccc(Cl)cc1N=Nc1ccccc1	8.8	2.9%	i	i	4.1%
O=C(/C=C/c1ccc(Cl)cc1)N1CCN(c2c(Cl)cccc2[N+](=O)[O-])CC1	-75.7*	11.4%	i	i	21.9%
CCCn1cc(S(=O)(=O)c2ccc(Cl)cc2)c(=O)c2cc(OC)ccc21	-17.4	?	7.31µM*	?	?
O=C(NC1CC1)c1ccc(-n2cccc2)cc1	-16.0	-0.4%	i	i	-1.6%
COC(=O)c1sccc1NC(=O)Nc1cccc(F)c1	13.1	0.1%	i	i	-3.2%
N#CCC(=O)N/N=C/c1cn(Cc2ccc(Cl)cc2Cl)c2ccccc12	.	?	i	i	11.6µM*
COc1ccc(N)c2c1C(=O)c1ccccc1C2=O	-84.7*	1.8%	?	i	11.6%
COc1cc(CNc2ccc(O)cc2)cc(Br)c1OCc1ccccc1F	-0.9	?	i	i	?
Cc1cc(-c2ccccc2)nc2oc3c(c12)NC(=O)CN(c1ccccc1)C3=O	-3.5	14.6µM*	?	i	3.6%
O=C1CCCN1CC(O)CS(=O)(=O)Cc1ccccc1Cl (stereo not given)	10.8	-1.2%	i	i	-0.2%
CCOc1cc(S(=O)(=O)NCc2ccncc2)ccc1Cl	-1.7	-18.5%	i	?	11.6%
CCOc1cc(/C=C2\C(=O)ON=C2C)ccc1OCc1ccccc1	-117.4*	15.1%	?	?	?
CC(=O)c1ccc(NC(=O)CSc2nc(-c3cccc(F)c3)nc3c2c(=O)n(C)c(=O)n3C)cc1	.	.	i	i	.
COc1ccccc1C(=O)Nc1ccccc1N1CCOCC1	-16.2	-6.6%	i	i	-5.2%
COc1cc(OC)cc(-c2nc3nc(C)c(CCC(=O)Nc4ccc(Cl)cc4)c(C)n3n2)c1	.	.	i	i	.
SMILES	IL-1B inflam inh	SW480 rereplic	KB-V1 MDR tox	KB-3-1 tox	MCF10A rereplic
CCN(c1ccc(NS(=O)(=O)c2cc(Cl)ccc2Cl)cc1)C(C)C	-92.2*	?	?	?	23.1µM*
O=C(CSc1nc2ccccc2n1Cc1c(F)cccc1Cl)N1CCN(c2ccc(F)cc2)CC1	.	.	i	i	.
CC(=O)c1ccc(NC(=O)N2CCN(c3cccc(Cl)c3)CC2)cc1	-15.1	-1.2%	23.1µM*	i	?
CCOC(=O)C1(Cc2ccccc2)CCN(Cc2cc(OC)c3c(c2)OCO3)CC1	-83.4*	-7.0%	i	i	-2.6%
CN1C2CCC1/C(=C\c1ccccc1F)C(=O)/C2=C/c1ccccc1F	-100.8*	11.9%	13µM*	?	?
CC1CCCC(NCC(O)COC(c2ccc(F)cc2)c2ccc(F)cc2)C1C (stereo not given)	-115.4*	0.0%	18.4µM*	?	?
COP(=O)(OC)c1ccc(NCc2cc(O)ccc2O)cc1	0.0	?	i	i	?
COC(=O)c1c(C(=O)OC)c(-c2ccc(C)cc2)n2c1CCC2	-10.9	-0.2%	14.6µM*	i	-0.5%
COC(=O)c1nnn(CC(=O)Nc2cccc(OC)c2)c1C(=O)OC	-60.8*	12.9%	i	i	3.0%
Cn1c(N)c(C(=O)COC(=O)c2ccccc2C(=O)c2ccc(Cl)c([N+](=O)[O-])c2)c(=O)n(C)c1=O	-98.9*	?	i	?	11.6µM*
CN(NC(=O)c1ccc(Cl)cc1)c1ncc(C(F)(F)F)cc1Cl	16.8	-16.5%	i	i	0.1%
Cc1nc(NC(=O)CN2CCCCC2)sc1C(=O)N(C)C	16.2	-6.3%	i	i	-11.4%
COCc1nc(-c2ccc(-c3ccccc3)nc2OC)no1	?	-1.7%	?	i	4.5%
Cc1ccc(CN2CCC(CNC(=O)Nc3c(C)cccc3C)C2)cc1 (stereo not given)	.	.	i	i	.
Cc1ccc(NC(=O)c2ccc([N+](=O)[O-])o2)cc1C	-94.4*	?	i	18.4µM*	9.2µM*
O=C(Cn1cnc2c(nnn2Cc2ccccc2F)c1=O)NCC1CCCO1 (stereo not given)	-12.1	-9.0%	i	i	-2.4%
CCCCC/C=C\C/C=C\CCCCCCCC(=O)O	.	-5.8%	.	.	?
CC(=O)c1ccc(N2CCN(c3ccc(S(=O)(=O)NCCCN(C)C)cc3[N+](=O)[O-])CC2)cc1	-19.1	23.5%	i	i	?
Cc1ccc(N=Cc2c(C)[nH]n(-c3nc4ccccc4[nH]3)c2=O)cc1	8.0	-1.7%	6.51µM*	8.2µM*	0.4%
O=C(Nc1cccc(NC(=O)c2ccccc2Cl)c1)c1ccc([N+](=O)[O-])o1	-106.2*	?	?	?	3.66µM*
Cc1cc(C(=O)COc2ccc(F)cc2Br)c(C)n1C1CC1	?	-9.6%	?	i	5.7%
CCOc1ccc(Br)cc1/C(C)=N\NC1=NCCN1	-80.5*	?	?	6.51µM*	?
Cc1ccc(C)c(Cn2nc(-c3ccccc3)ccc2=O)c1	-74.9*	?	i	i	14.9%
Cc1c(Cl)cccc1NS(=O)(=O)c1c(C(=O)N2CCOCC2)c(C)n(C)c1C	6.5	-13.0%	i	i	5.3%
O=C(O)CNc1nc(-c2ccccc2)nc2ccccc12	20.3	12.2%	i	i	9.6%
